HPGD block – blocks human HPGD enzyme activity; Potency, µM, actives largely listed as inhibitors; purified HPGD, NADH fluorescence kinetic, PGE2 substrate; 150,000 compounds, 4.3% hits; P15428
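20 nM HPGD preincubated 15 min at room temperature with compound in 50 mM Tris-HCl pH 8, 0.01% Tween 20. Started with 1 mM NAD+ and 30 uM prostaglandin E2; NADH fluorescence (360/450 nm) read 5 times over 30-s intervals, last minus first.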
ALDH1A1 inh – inhibitors of human aldehyde dehydrogenase 1A1; P00352; Purified ALDH1A1, NADH fluorescence, propionaldehyde substrate; Potency, µM (doses to about 75.3 µM), usual class: inhibitors; 220,000 compounds, 7.3% hits; AID 1030
Target sequence (P00352 whole entry, looked up): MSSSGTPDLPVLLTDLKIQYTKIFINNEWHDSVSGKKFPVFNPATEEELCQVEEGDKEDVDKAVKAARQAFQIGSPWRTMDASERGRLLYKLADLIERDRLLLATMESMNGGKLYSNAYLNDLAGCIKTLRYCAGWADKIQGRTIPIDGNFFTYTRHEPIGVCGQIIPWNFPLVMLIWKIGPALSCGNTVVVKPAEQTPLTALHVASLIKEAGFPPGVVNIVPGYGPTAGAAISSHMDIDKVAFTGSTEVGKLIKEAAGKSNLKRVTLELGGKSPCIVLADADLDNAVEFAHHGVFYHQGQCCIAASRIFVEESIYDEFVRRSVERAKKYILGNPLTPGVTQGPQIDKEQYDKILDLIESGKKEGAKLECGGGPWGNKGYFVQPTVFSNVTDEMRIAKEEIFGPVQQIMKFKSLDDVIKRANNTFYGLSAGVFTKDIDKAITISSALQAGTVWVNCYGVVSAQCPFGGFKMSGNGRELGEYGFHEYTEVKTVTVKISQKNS
PNC assembly inh – blocks assembly of the perinucleolar compartment; PC3M PTB-GFP, PNC prevalence imaging, 16 h; hits give low values; activity change (PNC), negative = inhibition, % at 10 µM; 140,000 compounds, 3.1% hits;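 active = readout at or below -70, meaning at least 70% loss of cells showing the perinucleolar compartment, a nuclear body marking cancer cells; inconclusive = readout between -30 and a set limit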
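PC3M cells stably expressing PTB-GFP, 750–1000 cells/well, treated 16 h at 37 °C with compound (23 nl of library stock), in duplicate. After paraformaldehyde fixation and Hoechst stain, imaged at 20x; PNC prevalence scored by image analysis.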
Hits are given with their value; . = inactive; ? = inconclusive; / = no result shown; [ ] = remark or other dose. In the library only some 11% were active in any assay of this set; here they are far more common. Unless noted, calls follow the shape of the dose curve; as a rule, active = well fitted inhibition curve with a large enough effect (not every such curve was filed as active); inconclusive = small, poorly fitted or top-dose-only effect, or another doubt; inactive = no such curve, though single readings can be large or run the other way.

SMILES | HPGD block | ALDH1A1 inh | PNC assembly inh
COCc1ccc(CN2CCCC(CO)(Cc3cccc(Cl)c3)C2)o1 (stereo not drawn) | / | 8.91µM | /
CCOc1ccccc1N1CCN(C(=O)c2cc3c(s2)CCC3)CC1 | . | . | .
CCOC(=O)N1CCN(C(=O)c2ccc(N(C)S(C)(=O)=O)cc2)CC1 | . | . | .
O=[N+]([O-])c1cccc(C=Nc2cc3c(cc2Br)OCCO3)c1 | . | ? | ?
Cc1c2c(nc3ccccc13)CC(C)(C)CC2=O | / | 14µM | /
O=C(NCc1cccnc1)c1ccc(-c2cc(Cl)ccc2Cl)o1 | / | 7.1µM | /
COc1ccccc1CNC(=O)N/C=C/c1ccc(Cl)cc1 | / | 25µM | /
CN(C)C(=O)CN1CCN(Cc2cn(C)nc2-c2ccc3c(c2)OCCO3)CC1 | / | . | /
COc1ccc(S(=O)(=O)Nc2ccc(N3CCOCC3)cc2)cc1[N+](=O)[O-] | / | 12.6µM | /
Cn1cc(Br)c(-c2cccc(NC(=O)CCC(=O)O)c2)n1 | / | . | /
COc1ccc(OC)c(C2=Nn3c(nnc3-c3cc(OC)c(OC)c(OC)c3)SC2)c1 | . | ? | .
COc1ccccc1/C=C/C(=O)OCC(=O)Nc1cc(C(F)(F)F)ccc1N1CCOCC1 | / | . | ?
C=CCNC(=O)C1CCN(c2ccc(S(=O)(=O)N3CCOCC3)cc2Cl)CC1 | / | . | /
Cc1nnc(SCC(=O)NC2CCCCC2C)s1 (stereo not drawn) | / | . | /
COc1ccccc1NC1SC(=O)N(c2ccccc2)C1=O (stereo not drawn) | . | 5.01µM | .
COc1cc(C=O)ccc1OCCSc1ccc(C)cc1 | 17.8µM | ? | .
Oc1cccc2ccc[n+](CC(O)Cn3c4ccccc4c4ccccc43)c12 (stereo not drawn) | . | . | .
COc1cc(/C=N/NC(=O)CCC(=O)NCc2ccccc2)cc(OC)c1OC | . | . | .
Cc1cc(C)c(C#N)c(SCc2ccccc2[N+](=O)[O-])n1 | . | 17.8µM | .
Cc1cc(/C=N/NC(N)=S)c(C)n1-c1cccc(Cl)c1 | / | 25µM | /
Cc1nn(CCc2n[nH]c(=S)n2C)c(C)c1Br | . | . | .
O=C(Oc1oc(-c2ccco2)nc1C=Nc1ccccc1)c1ccco1 | 2µM | ? | ?
Nc1nc(SCC(=O)N2CCCc3ccccc32)[nH]c(=O)c1-c1ccccc1 | . | 22.4µM | .
COc1ccc(CNC(=O)COc2ccc([N+](=O)[O-])cc2)cc1 | . | . | .
O=C(CCSCc1cccc(Cl)c1)NCCC1=CCCCC1 | ? | . | .
SMILES | HPGD block | ALDH1A1 inh | PNC assembly inh
CC(C)Cn1c(-c2ccc(F)cc2)n[nH]c1=S | 28µM | ? | .
Cc1ccc(N2CC(C(=O)NCc3cccnc3)CC2=O)cc1 (stereo not drawn) | . | . | .
Cc1ccsc1C(=O)OCC(=O)N1CCN(C(=O)c2ccco2)CC1 | / | . | /
CN(C)Cc1ccccc1-c1ccc2ncnc(NCc3cccs3)c2c1 | . | . | /
COc1ccc(C2=NNC(c3cccs3)=Nc3ccc(OC)cc32)cc1 | . | . | ?
CS(=O)(=O)C1=NSC2=NC(=O)/C(=C\c3ccc(-c4ccccc4)o3)C(=N)N21 | . | . | .
CC(=O)c1sc2nc(C)cc(C)c2c1N | ? | ? | .
CC(C)(C)NC(=O)Cn1c(Cl)nc2ccccc21 | / | . | /
Cc1cc(N2C(=O)C3CC=CC(C)C3C2=O)no1 (stereo not drawn) | . | . | .
O=S(=O)(c1cc(Cl)ccc1Cl)N1CCCC1 | . | 0.089µM | ?
CCCCc1ncc(CN2CCC(CC3CCCCO3)(C(=O)OCC)CC2)[nH]1 (stereo not drawn) | / | . | /
O=C(NCCCl)Nc1cccc(Br)c1 | / | . | /
Cn1c(=O)c2c(nc(NCc3ccc4c(c3)OCO4)n2Cc2ccccc2Cl)n(C)c1=O | . | ? | .
COc1ccc(-c2onc(C)c2-c2cnn(-c3ccccc3)c2)c(O)c1C | / | . | /
COc1cc(NC(=O)C2CCCN2S(=O)(=O)c2cccc3cccnc23)cc(OC)c1OC (stereo not drawn) | . | . | ?
CCOc1cc(C(=S)N2CCOCC2)ccc1OS(=O)(=O)c1ccccc1[N+](=O)[O-] | 16µM | . | ?
Cc1cc(NC(=O)C2CCC2)n(-c2ccccn2)n1 | . | . | .
CN(C)c1ncnc2ccc(-c3cccc(C#N)c3)cc12 | / | 32µM | /
CC(=O)NNC(=S)NCCc1ccccc1 | / | . | /
C/C(C[n+]1ccccc1)=N\N=C(N)N | . | .[13.5 µM] | /
COc1ccc(OCc2ccc(C(=O)N3CCOCC3)cc2)cc1 | 7.9µM | . | .
Cn1c(SCC(=O)Nc2ccc3nc(SCC(=O)N4CCCC4)sc3c2)nnc1-c1ccc(N)cc1 | 8.91µM | 12.6µM | .
CC1=C(C(=O)OCc2ccccc2)C(c2cccnc2)c2c(n(C)c(=O)n(C)c2=O)N1 (stereo not drawn) | . | ? | .
CC1=CC(C)C2C(=O)N(c3ccccc3)NC(=O)C2C1 (stereo not drawn) | . | . | .
O=C(O/N=C1\CCS(=O)(=O)c2sccc21)c1ccccc1 | . | 13µM | ?
SMILES | HPGD block | ALDH1A1 inh | PNC assembly inh
CCCC(c1nnnn1Cc1ccco1)N1CCN(C(=O)c2ccco2)CC1 (stereo not drawn) | . | 13µM | .
COc1ccc(C)cc1NC(=O)C(c1ccccc1)N1CCNC(=O)C1 (stereo not drawn) | / | 17.8µM | /
COc1ccc(C2=Nc3ccccc3OC2)cc1 | . | 22µM | .
Cn1cnnc1SCC(=O)Nc1nc(-c2ccccc2)cs1 | / | . | /
Cc1ccc(C#N)c(SCC(=O)Nc2nccs2)n1 | / | . | /
Cc1cc(C)c2c(N)c(C(=O)NCc3ccco3)sc2n1 | ? | ? | -97.7
Cc1ccc(Nc2cccccc2=O)cc1 | / | . | .
COCCCNC(=O)CN(c1cc(Cl)cc(Cl)c1)S(C)(=O)=O | . | . | -100
Cc1c(C(Nc2ccccn2)c2ccc(Cl)cc2)c(=O)n(-c2ccccc2)n1C (stereo not drawn) | . | . | .
COC(=O)c1ccc2c(c1)NC(=O)C(N1CCCC1)S2 (stereo not drawn) | . | . | .
N#Cc1c(-c2ccccc2)nc(SCC(=O)NC2CCCCC2)[nH]c1=O | / | . | /
Cc1ccc(NC(=O)c2ccccc2OCC(=O)Nc2cccc(Cl)c2C)nc1 | / | . | /
N#Cc1c(-c2cccs2)nc(SCc2ccc(Cl)cc2)[nH]c1=O | / | . | /
CC(C)(C)NC(=O)NC(=O)COC(=O)CNS(=O)(=O)c1ccc(Br)cc1Cl | / | . | /
O=c1c2ccccc2c(C=NCCc2ccccc2)c(O)n1Cc1ccccc1 | . | . | .
O=C(c1nc(-c2ccccc2)n(-c2ccccc2)n1)N1CCN(S(=O)(=O)c2ccccc2)CC1 | . | . | ?
